Several values for one entry are separate records, joined by “and”; a condition that tells them apart may be missing. Identical values can stand only once.
The molecules below were run on Plasmodium falciparum (assay: GSK_TCMDC: Inhibition of Plasmodium falciparum Dd2 in whole red blood cells, using parasite LDH activity as an index of growth. Test compounds present at 2uM).
Format: functional

Row | SMILES | Inhibition
1 | COc1cccc(CN2CCC(CCOC(c3ccccc3)c3ccccc3)CC2)c1O | 99%
2 | Cn1nc(-c2ccc(S(=O)(=O)NC3CCC(CN4CCC(c5c[nH]c6ccccc56)CC4)CC3)s2)cc1C(F)(F)F (stereo not given) | 24% and 29%
3 | O=C(NC1CCC(CN2CCC(c3c[nH]c4ccccc34)CC2)CC1)c1cc(-c2cccc(Cl)c2)n(-c2ccc(Cl)cc2Cl)n1 (stereo not given) | 25%
4 | Cc1[nH]c2ccccc2c1C1=CCN(CCN2CCOc3c(Br)cccc3C2=O)CC1 | 76%
5 | O=C(/C=C/c1ccc(Cl)c(Cl)c1)N1CCC(CN2CCC(c3c(Br)[nH]c4ccccc34)CC2)CC1 | 99%
6 | CC[C@H]1CN2CCc3cc(OC)c(OC)cc3[C@@H]2C[C@@H]1C[C@H]1NCCc2c1cc(OC)c(OC)c2Br | 97%
7 | Cc1cc(O)cc2c(C3CCN(CC4CCC(NC(=O)/C=C/c5ccccc5Cl)CC4)CC3)c[nH]c12 (stereo not given) | 84%
8 | CC(Cc1ccc([N+](=O)[O-])cc1)NCC(O)c1cccc(C(F)(F)F)c1 (stereo not given) | 92%
9 | O=C(/C=C/c1ccc(Cl)c(Cl)c1)NCC1CCCC(CN2CCC(c3c[nH]c4ccccc34)CC2)C1 (stereo not given) | 43%
10 | O=C(/C=C/c1ccc(Cl)c(Cl)c1)N1CCC(CN2CCC(c3c[nH]c4ccccc34)C(O)C2)CC1 (stereo not given) | 14%
11 | O=C1Nc2cccc3c2C1(CCCCCN1CC=C(c2c[nH]c4ccccc24)CC1)CCC3 (stereo not given) | 89%
12 | O=C(O)/C=C\C(=O)O.OC1(c2ccc(Cl)c(C(F)(F)F)c2)CCN(CCOC2c3ccccc3CSc3ccc(Cl)cc32)CC1 (stereo not given) | 58%

What follows are molecules tested on HepG2 (assay: GSK_TCMDC: Percent inhibition of human HepG2 cell line. Test compounds present at 10uM.).
Format: functional

Row | SMILES | Inhibition
13 | CC(C)CNCc1cccc(-c2ccc(CN(C(=O)NC3CCCCC3)C3CCN(Cc4ccccc4)CC3)cc2)c1.O=C(O)C(F)(F)F | 27%
14 | O=C(/C=C/c1ccc(Cl)c(Cl)c1)NCC1CCC(CN2CCC(c3c[nH]c4ccccc34)CC2)CC1 (stereo not given) | 54%
15 | C[C@H](Cc1ccc(OCCCCCCOc2ccccc2)cc1)NC[C@H](O)c1cccc(Cl)c1.Cl | 21%
16 | O=C(C=C1c2ccccc2-c2ccccc21)NC1CCC(CN2CCC(c3c[nH]c4ccccc34)CC2)CC1 (stereo not given) | 21% and 54%
17 | Cc1cc(O)cc2c(C3CCN(CC4CCN(C(=O)/C=C/c5ccc(Cl)c(Cl)c5)CC4)CC3)c[nH]c12 | 33%
18 | Cl.N#Cc1c(F)cc(N2CCC(NCC[C@H](N)Cc3ccc(F)c(F)c3)CC2)cc1F | 70%
19 | Oc1ccc2[nH]cc(C3=CCN(CCc4ccccc4)CC3)c2c1 | 11%
20 | OC(CNCc1ccccc1OC(F)F)c1cccc(C(F)(F)F)c1 (stereo not given) | 2%
21 | Cc1cc(C(=O)NC2CCN(CC3(c4ccc(Cl)cc4)CCC3)CC2)on1 | 5%
22 | COC(=O)c1ccc(CC(C)NCC(O)c2cccc(OCc3ccccc3)c2)cc1.Cl (stereo not given) | 11%
23 | CC(C)CNCc1cccc(-c2cccc(CN(C(=O)NC3CCCCC3)C3CCN(Cc4ccccc4)CC3)c2)c1.O=C(O)C(F)(F)F | 32%
24 | CC(Cc1ccc(NC(=O)CCNCc2ccccc2)cc1)NCCc1cccc(Cl)c1 (stereo not given) | 100%
25 | CCC1CN2CCc3cc(OC)c(OC)cc3C2CC1CC1NCCc2c1[nH]c1ccc(O)cc21 (stereo not given) | 45%
26 | CC[C@H]1CN2CC[C@@H]1C[C@H]2[C@H](O)c1cc(N2CCCC(C)(C)C2)nc2ccc(OC)cc12 | 25%
27 | O=C(/C=C/c1cccc(Cl)c1)NC1CCC(CN2CCC(c3c[nH]c4ccccc34)CC2)CC1 (stereo not given) | 35% and 42%
28 | O=C(Nc1ccc(Cl)c(Cl)c1)N1CCC(CN2CCC(c3c[nH]c4ccccc34)CC2)CC1 | 46%
29 | Cc1cccc(C(=O)Nc2ccnc(N(C)C3CCN(Cc4cccc(O)c4)CC3)c2)c1.O=C(O)C(F)(F)F | 5%
30 | O=C(/C=C/c1ccc(Cl)c(Cl)c1)NC1CCC(N2CCC(c3c[nH]c4ccccc34)CC2)CC1 (stereo not given) | 41%
31 | COc1cccc(C(=O)C2CC2CN2CC=C(c3c[nH]c4ccc(OC)nc34)CC2)c1 (stereo not given) | 8%

Row | SMILES | Inhibition
32 | CC(C)n1ncc2c(C(=O)Nc3ccc(C#N)c(Cl)c3)cc(C3CC3)nc21 | 20%
33 | CNCCN(C)C(=O)Oc1c(Cl)c(C)nc(C)c1-c1ccc(Oc2ccc(OC(F)(F)F)cc2)cc1.Cl | 0%
34 | C[C@@H]1C[C@@H]([C@H](O)CC2CC(=O)NC(=O)C2)C(=O)[C@@H](C)C1 [CYCLOHEXIMIDE] | 46%
35 | COc1cc(C(=O)NC2CCC(CN3CCC(c4c[nH]c5ccccc45)CC3)CC2)cc(Cl)n1 (stereo not given) | 33%
36 | CC(Cc1ccc(OCCCCOc2ccccc2)cc1)NCCCn1ccnc1 (stereo not given) | 100%
37 | Cl.O=C(CC1CCCC1)N(CC1CCN(Cc2ccc(C(F)(F)F)cc2)CC1)c1ccc(N2CCOCC2)c(F)c1 | 10%
38 | O=C(NC1CCC(CN2CCC(c3c[nH]c4ccccc34)CC2)CC1)c1cc2ccccc2s1 (stereo not given) | 44%
39 | COc1cccc(CN2CCC(CCOC(c3ccccc3)c3ccccc3)CC2)c1O | 33%
40 | Cn1nc(-c2ccc(S(=O)(=O)NC3CCC(CN4CCC(c5c[nH]c6ccccc56)CC4)CC3)s2)cc1C(F)(F)F (stereo not given) | 35% and 38%
41 | O=C(NC1CCC(CN2CCC(c3c[nH]c4ccccc34)CC2)CC1)c1cc(-c2cccc(Cl)c2)n(-c2ccc(Cl)cc2Cl)n1 (stereo not given) | 53%
42 | Cc1[nH]c2ccccc2c1C1=CCN(CCN2CCOc3c(Br)cccc3C2=O)CC1 | 15%
43 | O=C(/C=C/c1ccc(Cl)c(Cl)c1)N1CCC(CN2CCC(c3c(Br)[nH]c4ccccc34)CC2)CC1 | 41%
44 | CC[C@H]1CN2CCc3cc(OC)c(OC)cc3[C@@H]2C[C@@H]1C[C@H]1NCCc2c1cc(OC)c(OC)c2Br | 45%
45 | Cc1cc(O)cc2c(C3CCN(CC4CCC(NC(=O)/C=C/c5ccccc5Cl)CC4)CC3)c[nH]c12 (stereo not given) | 21%
46 | CC(Cc1ccc([N+](=O)[O-])cc1)NCC(O)c1cccc(C(F)(F)F)c1 (stereo not given) | 0%
47 | O=C(/C=C/c1ccc(Cl)c(Cl)c1)NCC1CCCC(CN2CCC(c3c[nH]c4ccccc34)CC2)C1 (stereo not given) | 61%
48 | O=C(/C=C/c1ccc(Cl)c(Cl)c1)N1CCC(CN2CCC(c3c[nH]c4ccccc34)C(O)C2)CC1 (stereo not given) | 37%
49 | O=C1Nc2cccc3c2C1(CCCCCN1CC=C(c2c[nH]c4ccccc24)CC1)CCC3 (stereo not given) | 2%
50 | O=C(O)/C=C\C(=O)O.OC1(c2ccc(Cl)c(C(F)(F)F)c2)CCN(CCOC2c3ccccc3CSc3ccc(Cl)cc32)CC1 (stereo not given) | 3%

— ChEMBL document CHEMBL1157539, “Thousands of chemical starting points for antimalarial lead identification” (Nature, 2010)
